According to PubChem BioAssay AID1159580 (chemical genetic matrix, 2015):
Out of some 5,500 compounds screened, about 2,000 (36%) were called active. Roughly 18% stayed inconclusive and do not appear here. Rule as the data show it: active = normalized growth mostly below about 0.91 (no sharp cut-off); inconclusive = no clear call, values can overlap the other calls; inactive = mostly above about 0.92. This is one part of the list.

Experiment: chemical genetic growth profiling, strain panel (AID 1159580);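 also: tested at 20 µM; growth read once vehicle control cultures reached saturation at 30 °C; 1 = growth at the plate median or of vehicle wells; lower values mean less growth of the strain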
Conditions: S. cerevisiae deletion strains, growth OD

Measured: normalized growth

CCOC(=O)C1=CC2(CC)CCCN3CCc4c(n1c1ccccc41)C32 (configuration not stated)
inactive: locus YAL040C, strain CLN3, hits give low values 1 | locus YCL061C, strain MRC1 (second series), hits give low values 1 | locus YDR150W, strain NUM1, hits give low values 1 | locus YDR363W, strain ESC2, hits give low values 1 | locus YER002W, strain NOP16, hits give low values 1.02 | locus YGR078C, strain PAC10, hits give low values 0.999 | locus YGR229C, strain SMI1, hits give low values 1.01 | locus YJR075W, strain HOC1, hits give low values 0.984 | locus YMR307W, strain GAS1, hits give low values 1.01 | locus YNL153C, strain GIM3, hits give low values 0.989 | locus YNL175C, strain NOP13, hits give low values 1.03 | locus YNL197C, strain WHI3, hits give low values 1.03 | locus YNL224C, strain SQS1, hits give low values 1.01 | locus YNL322C, strain KRE1, hits give low values 0.983 | locus YOR083W, strain WHI5 (second series), hits give low values 1.01 | locus YPL055C, strain LGE1, hits give low values 1.02 | locus YPL241C, strain CIN2, hits give low values 0.997
